Assay outcomes: PubChem BioAssay, several laboratories
APOBEC3G inh: APOBEC3G (human) deaminase inhibition; Q9HC16; recombinant A3G, ssDNA deamination FAM/TAMRA fluorescence; inhibition, % at 20 µM; 330,000 compounds, 0.28% hits;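 active means inhibition of at least 40% at 20 µM, with no more than 30% in the related APOBEC3A deaminase screen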;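 further: plate controls were DMSO wells with A3G for no effect and wells lacking A3G enzyme for full effect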
PfM18AAP inh: PfM18AAP enzyme inhibition. recombinant PfM18AAP, H-Glu-NHMec fluorogenic cleavage. inhibition, % at 7.35 µM. 290,000 compounds, 1.2% hits;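 active means inhibition above the campaign mean inhibition over all tested compounds plus 3 SD, cut at about 28% in these data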;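 further: 0% = plate median of test compound wells and 100% = 2 mM ZnCl2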
A3A deaminase: blocks human APOBEC3A ssDNA deamination; P31941; recombinant A3A, FAM/TAMRA ssDNA deamination fluorescence; inhibition, % at 20 µM; 330,000 compounds, 0.41% hits;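 active means at least 40% inhibition at 20 µM here, with at most 30% in a related deaminase screen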;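 further: plate controls were A3A with DMSO for no effect and wells lacking A3A enzyme for full effect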
Target sequence (P31941 whole entry, looked up): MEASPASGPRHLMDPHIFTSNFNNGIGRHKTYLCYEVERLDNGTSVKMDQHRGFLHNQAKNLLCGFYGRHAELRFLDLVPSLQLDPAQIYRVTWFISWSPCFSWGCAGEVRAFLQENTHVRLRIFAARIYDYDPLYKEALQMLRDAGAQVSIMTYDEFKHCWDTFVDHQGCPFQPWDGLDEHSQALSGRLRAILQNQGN
PfGluPho inh: PfG6PD (Plasmodium falciparum) enzyme inhibition; 350,000 compounds, 0.78% hits; PfGluPho enzyme, NADPH resazurin-diaphorase fluorescence; inhibition, % at 20 µM; AID 504690;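 active means inhibition reaching at least a set limit at 20 µM in the primary screen, cut at about 59% in these data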;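 further: 0% = DMSO wells with substrate and 100% = DMSO wells lacking glucose-6-phosphate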
Yeast superoxide: lowers age-related superoxide in aged yeast cells. superoxide response (% of plate mean), % at 10 µM. 330,000 compounds, 0.18% hits. AID 2690. S. cerevisiae aged cells, superoxide DHE fluorescence; active compounds read low;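 active means superoxide response under a set limit, about three screen SD below normal, cut at about 65% in these data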;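 further: yeast aged for seven days with compound at 30 °C before DHE staining; 100% = average MFI of all compound-treated wells on the plate with controls excluded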
PfGluPho conf: PfG6PD inhibition, single-dose confirmed | shares compounds with PfGluPho inh | recombinant PfGluPho, NADPH-diaphorase-resazurin fluorescence | inhibition, % at 20 µM | 2,400 compounds, 34% hits | AID 504753;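 active means inhibition of at least 50% at 20 µM in any single replicate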;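 further: 0% = DMSO with substrate and 100% = DMSO lacking glucose-6-phosphate substrate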
Diaph ctr 10uM: diaphorase inhibition or oxidation at 10 uM NADPH | shares compounds with PfGluPho inh | diaphorase-coupled resazurin reduction, fluorescence, NADPH 10 uM | inhibition, % at 20 µM | 820 compounds, 39% hits | AID 504862;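 active means average inhibition reaching 50% or more with the compound at 20 µM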;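 further: resorufin red fluorescence formed as diaphorase reduces resazurin using NADPH; 0% = DMSO with enzyme and 100% = DMSO without enzyme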
Diaphorase 30uM: diaphorase inhibition or oxidation at 30 uM NADPH | Diaphorase/resazurin coupled assay, resorufin fluorescence | inhibition, % at 20 µM | shares compounds with PfGluPho inh | 820 compounds, 29% hits | AID 504863;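 active means inhibition averaging 50% or more, tested at 20 µM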;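 further: 0% = DMSO with enzyme and 100% = DMSO wells lacking diaphorase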
Numbers without * were called inactive; . = not tested or not shown. A selection: hits, their analogues and other compounds. The true share with any hit is near 2.4%.

SMILES	APOBEC3G inh	PfM18AAP inh	A3A deaminase	PfGluPho inh	Yeast superoxide	PfGluPho conf	Diaph ctr 10uM	Diaphorase 30uM
CCOC(=O)c1c(/N=C/C2=C(O)CCCC2=O)sc(C)c1C	-5	24	0	-11	78	.	.	.
CN(C)C(CNC(=O)c1cc(S(=O)(=O)N2CCOCC2)ccc1F)c1cccs1 (stereo unspecified)	-5	.	-6	-12	105	.	.	.
COC(=O)[C@H](CC(C)C)N1Cc2cc(OC)cc(OC)c2-c2ccccc2S1(=O)=O	-1	.	1	65*	104	12	.	.
Cc1ccc2nc(N/N=C/c3ccco3)cc(C)c2c1	-5	5	-5	64*	100	28	.	.
O=C1C(=C(c2ccccc2)N2CCOCC2)Cc2ccccc21	.	.	.	66*	.	22	.	.
COc1ccc2nc(N=Nc3ccc(N(C)C)cc3)sc2c1	.	5	.	14	.	.	.	.
COC(=O)c1[nH]c2ccc(C)cc2c1NS(=O)(=O)c1ccc(F)cc1	-10	2	-5	68*	93	24	.	.
CCOC(=O)c1c(NC(=O)c2ccccc2C(=O)O)sc2c1CCCC2	0	-1	2	-25	95	.	.	.
NC(=O)c1nn(CC(=O)Nc2cccc(S(=O)(=O)N3CCCC3)c2)c(=O)c2ccccc12	1	.	10	-2	116	.	.	.
COc1cc2[nH]c(Cl)c([N+](=O)[O-])c2cc1OC	-3	11	-1	104*	117	21	.	.
NC(=S)NNc1ccc(Cl)c(Cl)c1	1	26	-2	65*	85	10	.	.
OC1(c2ccccc2F)CCN(Cc2nnnn2Cc2ccc(F)cc2)CC1	-10	1	3	-2	97	.	.	.
COC(=O)c1ccccc1C(=O)c1ccc2c(c1)NC(=O)CO2	-6	-11	-2	68*	109	35	.	.
CC(=O)N1CCN(c2ccc(NCc3cccc4ccccc34)cc2)CC1	-8	-12	-5	63*	101	24	.	.
Cc1cc(C(=O)CSc2nnc(N)s2)c(C)n1C1CC1	-5	.	-6	28	104	.	.	.
COc1cc(S(=O)(=O)Nc2ccc(C)cc2)ccc1N=Cc1c(C)[nH]n(-c2ccccc2)c1=O	38	-1	0	5	96	.	.	.
Cc1ccc(-n2nnnc2-c2ccccc2Br)cc1	-2	.	-2	62*	98	22	.	.
C#CCOCCOCCOCCNc1nc(N2CCN(C(=O)CCCCCCCCCCNC(=O)[C@H](CCCCN)n3cc(C[C@@H](C)CC)nn3)CC2)nc(N2CCN(C(=O)CCCCCCCCCCNC(=O)[C@H](CCCCN)n3cc(C[C@@H](C)CC)nn3)CC2)n1	.	.	.	74*	94	-20	.	.
O=C(OCC(O)CO)c1ccccc1Nc1ccnc2cc(Cl)ccc12 (stereo unspecified)	0	.	3	82*	102	31	.	.
Nc1nonc1-n1nnc(C(=O)N/N=C/c2cccc(F)c2)c1-c1ccc2c(c1)OCO2	-3	0	-3	106*	113	85*	75*	65*
COc1ccccc1/C=N/NC(=O)CC(=O)Nc1ccc(Cl)c(Cl)c1	3	1	0	106*	101	44	.	.
Cn1c(=O)c2[nH]c(-c3ccccc3)c(O)c2n(C)c1=O	-5	58*	0	71*	92	59*	-2	10
O=C(NCc1nnc(SCC(=O)N2CCN(c3ccccc3)CC2)o1)c1c(F)cccc1F	-6	-4	-4	-7	103	.	.	.
O=C1CCN(c2ccccc2)N1	.	.	.	119*	.	109*	16	8
Clc1cccc(Cl)c1CNc1ccc(N2CCCC2)cc1	6	15	0	96*	103	55*	-1	-2
COc1ccc(Br)cc1/C=N/NC(=O)CNC(=O)C1COc2ccccc2O1 (stereo unspecified)	-1	4	1	119*	109	103*	97*	77*
